Assay results: PMC5540273 (PLoS ONE, 2017)
Like-named read-outs stand apart in the source and are kept apart here.

Legend:
Conditions in all cases: n = 1
NEK7 = system: NEK7
NEK9 = system: NEK9
NIK = system: T1, NIK
T1 construct: gene MAP3K14

NIM1 = system: T2, NIM1
T2 construct: gene MGC42105

NLK = system: NLK
OSR1 = system: T3, OSR1
T3 construct: gene OXSR1

PAK1 = system: PAK1
PAK2 = system: PAK2
PAK3 = system: PAK3
PAK4 = system: PAK4
[1] = concentration: 1 μM, replicates: in singlicate
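Also: KINOMEscan kinase panel screen.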

SMILES	%Inh (NEK7; [1])	%Inh (NEK9; [1])	%Inh (NIK; [1])	%Inh (NIM1; [1])	%Inh (NLK; [1])	%Inh (OSR1; [1])	%Inh (PAK1; [1])	%Inh (PAK2; [1])	%Inh (PAK3; [1])	%Inh (PAK4; [1])	%Inh (NEK7; 1 µM)	%Inh (NEK9; 1 µM)	%Inh (NIK; 1 µM)	%Inh (NIM1; 1 µM)	%Inh (NLK; 1 µM)	%Inh (OSR1; 1 µM)	%Inh (PAK1; 1 µM)	%Inh (PAK2; 1 µM)	%Inh (PAK3; 1 µM)	%Inh (PAK4; 1 µM)
Cc1c(O)cccc1Nc1ccnc2ccc(C(F)(F)F)cc12.Cl [GW466413]	0%	0%	22%	17%	0%	0%	0%	0%	1%	0%	–	–	–	–	–	–	–	–	–	–
Cc1ccc(C(=O)Nc2ccc(Nc3ccnc4cc(-c5ccccn5)ccc34)cc2O)cc1.Cl [GW440146]	0%	52%	11%	15%	22%	1%	12%	15%	14%	0%	–	–	–	–	–	–	–	–	–	–
Cl.NC(=O)c1cccc(Nc2nccc(Nc3ccc(Oc4cccc(Cl)c4)c(Cl)c3)n2)c1 [GW659008]	16%	3%	27%	29%	21%	8%	9%	9%	33%	0%	–	–	–	–	–	–	–	–	–	–
Cc1csc(-c2nc(Nc3ccncc3)c3ccccc3n2)n1 [GW869640]	0%	16%	32%	40%	64%	17%	12%	56%	28%	9%	–	–	–	–	–	–	–	–	–	–
Cc1ccc(-c2cc(-c3c[nH]nc3-c3ccccn3)ccn2)cc1 [GW684088]	0%	0%	47%	17%	22%	5%	14%	18%	0%	19%	–	–	–	–	–	–	–	–	–	–
Cc1ccc(NC(=O)Nc2cccc(C(F)(F)F)c2)cc1 [GSK955403]	–	–	–	–	–	–	–	–	–	–	0%	0%	8%	0%	15%	0%	24%	5%	0%	4%
Cc1ccccc1-n1cnc2c(N)ncnc21 [SKF-97510]	12%	0%	0%	0%	15%	0%	15%	11%	25%	0%	–	–	–	–	–	–	–	–	–	–
Cc1cc(-c2ccc3c(c2)CC[C@@H](N[C@@H](C)c2ccccc2)C3)cnc1N.Cl [GW412617]	9%	0%	77%	22%	0%	8%	0%	16%	0%	36%	–	–	–	–	–	–	–	–	–	–
O=C(O)COc1ncnc2cc(-c3ccc4[nH]ncc4c3)sc12	5%	0%	0%	26%	0%	34%	5%	3%	3%	0%	–	–	–	–	–	–	–	–	–	–
Cc1cccc(-c2nc(Nc3cccc(C(N)=O)c3)c3ccccc3n2)n1 [GW876019]	0%	15%	0%	0%	0%	0%	16%	21%	49%	17%	–	–	–	–	–	–	–	–	–	–
CS(=O)(=O)c1ccc(-c2c(-c3ncn[nH]3)sc(N3CCOCC3)c2C#N)cc1	0%	0%	0%	21%	0%	0%	2%	10%	6%	5%	–	–	–	–	–	–	–	–	–	–
O=C(Nc1n[nH]c2cc(-c3cccc(F)c3F)ccc12)C1CC1 [SB-733894]	7%	0%	0%	0%	72%	0%	3%	41%	2%	12%	–	–	–	–	–	–	–	–	–	–
Fc1cc(Cl)ccc1Nc1ccnc2cc(-c3ccc(CN4CCCCC4)o3)ccc12 [GW560116]	0%	0%	10%	0%	16%	0%	2%	5%	0%	0%	–	–	–	–	–	–	–	–	–	–
Cc1cccc(-c2nc(Nc3ccc4[nH]ncc4c3)c3ccccc3n2)n1 [GW857175]	5%	0%	11%	30%	1%	25%	0%	2%	0%	6%	–	–	–	–	–	–	–	–	–	–
COC(=O)c1c(-c2ccccc2)c2cc(OC)ccc2c(=O)n1Cc1ccccc1	0%	7%	0%	0%	0%	0%	31%	27%	44%	9%	–	–	–	–	–	–	–	–	–	–
Cn1ccc2ncnc(Oc3cccc(C(=O)Nc4ccccc4)c3)c21	0%	0%	0%	0%	4%	0%	0%	0%	9%	21%	–	–	–	–	–	–	–	–	–	–

SMILES	%Inh (NEK7; [1])	%Inh (NEK9; [1])	%Inh (NIK; [1])	%Inh (NIM1; [1])	%Inh (NLK; [1])	%Inh (OSR1; [1])	%Inh (PAK1; [1])	%Inh (PAK2; [1])	%Inh (PAK3; [1])	%Inh (PAK4; [1])	%Inh (NEK7; 1 µM)	%Inh (NEK9; 1 µM)	%Inh (NIK; 1 µM)	%Inh (NIM1; 1 µM)	%Inh (NLK; 1 µM)	%Inh (OSR1; 1 µM)	%Inh (PAK1; 1 µM)	%Inh (PAK2; 1 µM)	%Inh (PAK3; 1 µM)	%Inh (PAK4; 1 µM)
Clc1cc(Cl)cc(Nc2ccnc(Nc3cc(Cl)cc(Cl)c3)n2)c1 [GSK175726]	0%	7%	0%	0%	17%	0%	12%	0%	0%	6%	–	–	–	–	–	–	–	–	–	–
O=c1cc(N2CCOCC2)nc2n(Cc3cccc(Cl)c3Cl)ccn12 [GSK2286295]	0%	27%	32%	0%	28%	14%	22%	11%	0%	0%	–	–	–	–	–	–	–	–	–	–
Nc1nc(-c2nccs2)c(-c2ccnc3ccccc23)s1 [GW693542]	0%	12%	0%	5%	38%	6%	0%	1%	9%	0%	–	–	–	–	–	–	–	–	–	–
COc1ccc(Nc2nccc(-c3cccc(NC(=O)c4cc5cc(F)ccc5[nH]4)c3)n2)cc1 [GSK1229782]	0%	21%	50%	13%	9%	18%	36%	35%	13%	22%	–	–	–	–	–	–	–	–	–	–
Cn1ccc2ncnc(Oc3ccc(Nc4nc5ccccc5[nH]4)cc3)c21	0%	0%	0%	0%	4%	0%	14%	0%	0%	0%	–	–	–	–	–	–	–	–	–	–
NC(=O)c1nnc2ccccc2c1N	0%	0%	69%	14%	2%	31%	0%	7%	5%	0%	–	–	–	–	–	–	–	–	–	–
COc1cc2ncnc(Nc3ccc4nc(-c5ccccc5)[nH]c4c3)c2cc1OC.Cl [GW282450]	0%	22%	23%	18%	38%	11%	9%	9%	0%	0%	–	–	–	–	–	–	–	–	–	–
CC1=C(C(=O)Nc2cc3cn[nH]c3cc2F)C(c2ccc(C(F)(F)F)cc2)CC(=O)N1 (centres unmarked) [GSK429286]	0%	0%	27%	12%	13%	18%	0%	4%	45%	0%	–	–	–	–	–	–	–	–	–	–
O=C(Nc1n[nH]c2nc(-c3nccs3)c(Br)cc12)C1CCCC1 [SB-742609]	5%	0%	33%	0%	31%	7%	16%	21%	17%	0%	–	–	–	–	–	–	–	–	–	–
O=C(Nc1ccc2c(c1)OCO2)NC1CCN(c2ccnc(Nc3ccc(F)cc3)n2)C1 (centres unmarked) [GSK1379724]	0%	0%	0%	46%	12%	0%	18%	37%	0%	0%	–	–	–	–	–	–	–	–	–	–
Cc1nnc(-c2ccc3occ(-c4ccc(S(C)=O)cc4)c3c2)[nH]1 (centres unmarked)	22%	25%	0%	0%	17%	6%	28%	36%	17%	8%	–	–	–	–	–	–	–	–	–	–
COc1ccccc1-c1ccc2c(NC(=O)C3CC3)n[nH]c2n1 [SB-711239]	6%	5%	0%	19%	15%	64%	5%	0%	7%	12%	–	–	–	–	–	–	–	–	–	–
C[C@@H]1CCCCN1c1cc(-c2ccc3c(N)n[nH]c3c2)nc(N)n1 [GSK2258759]	0%	0%	7%	0%	23%	0%	6%	0%	0%	0%	–	–	–	–	–	–	–	–	–	–
Cl.Oc1ccc(-c2nc(-c3ccccc3)[nH]c2-c2ccncc2)cc1 [SB-428218]	0%	0%	74%	38%	45%	0%	55%	55%	20%	0%	–	–	–	–	–	–	–	–	–	–
COc1ccc(CNC(=O)NC2CCN(c3ccnc(Nc4cc(OC)c(OC)c(OC)c4)n3)C2)cc1 (centres unmarked) [GSK1379748]	15%	15%	25%	0%	17%	0%	3%	0%	0%	0%	–	–	–	–	–	–	–	–	–	–
Nc1ncnc2[nH]c(-c3ccccc3)nc12 [AH5015]	7%	1%	50%	21%	0%	17%	30%	48%	100%	0%	–	–	–	–	–	–	–	–	–	–
